Measurements published in PubChem BioAssay (NCATS).
“And” between values parts separate entries of the source, which are not always exact repeats. Identical values can stand only once. Results filed as inconclusive are left out. The source made the active and inactive calls. Calls come from the whole dose curve; as a rule, active = well fitted inhibition curve with a large enough effect in the repeat runs; inconclusive = weak or mixed curves; inactive = no such curve, though single readings can be large or run the other way.

target: Cytochrome P450 2C9 (Homo sapiens) (UniProt P11712); experiment: Cytochrome P450 family 2 subfamily C member 9 (CYP2C9) small molecule antagonists: luciferase biochemical (cell-free) qHTS assay (AID 1645842); conditions: P450-Glo CYP2C9 enzyme assay, luciferin luminescence; series mostly up to 57.4 µM; note: nearly all actives have a fitted effect of over 55% in size
Protocol: National Center for Advancing Translational Sciences [NCATS] Assay Overview: Cytochrome P450 (CYP) enzymes are membrane-bound hemeproteins that play a key role in metabolism of drugs and xenobiotics. Assaying the effect of chemicals on CYP isozymes is useful to minimize the adverse drug reactions and toxicities in drug development process. Chemical compounds were tested for their effect on CYP enzyme activities by using P450-Glo (TM) screening systems (Promega Corporation, Madison, WI). These systems provide a luminescent method containing proluciferin substrates and are converted to luciferin products by CYP isozymes. The luciferin products formed are detected with a luciferin detection reagent, and the amount of light produced is proportional to CYP activity. P450-Glo (TM) CYP2C9 screening system (Catalog. No. V9790) was used to detect the compounds that interfere in CYP2C9 activity.
Assay Protocol Summary: Two ul of enzyme-substrate mix supplemented with 0.4% Bovine Serum Albumin was dispensed into medium binding white/solid 1536-well plates (Greiner Bio-One North America Inc., Monroe, NC) using a Flying Reagent Dispenser (FRD, Aurora Discovery, San Diego, CA). […] The assay plates were incubated at room temperature for 10 min. Then 2 ul of NADPH regeneration solution was added to each well of the assay plates using an FRD and incubated at 37C for 1 h. The reaction was stopped by adding 4 ul of detection reagent using an FRD and after 20 min incubation at room temperature, the luminescence signal was measured using a ViewLux plate reader (Perkin Elmer, Shelton, CT). Data were expressed as relative luminescence units.
Potency is the fitted concentration of half-maximal effect.

Chain of Cytochrome P450 2C9 (Homo sapiens) (P11712 whole entry, looked up): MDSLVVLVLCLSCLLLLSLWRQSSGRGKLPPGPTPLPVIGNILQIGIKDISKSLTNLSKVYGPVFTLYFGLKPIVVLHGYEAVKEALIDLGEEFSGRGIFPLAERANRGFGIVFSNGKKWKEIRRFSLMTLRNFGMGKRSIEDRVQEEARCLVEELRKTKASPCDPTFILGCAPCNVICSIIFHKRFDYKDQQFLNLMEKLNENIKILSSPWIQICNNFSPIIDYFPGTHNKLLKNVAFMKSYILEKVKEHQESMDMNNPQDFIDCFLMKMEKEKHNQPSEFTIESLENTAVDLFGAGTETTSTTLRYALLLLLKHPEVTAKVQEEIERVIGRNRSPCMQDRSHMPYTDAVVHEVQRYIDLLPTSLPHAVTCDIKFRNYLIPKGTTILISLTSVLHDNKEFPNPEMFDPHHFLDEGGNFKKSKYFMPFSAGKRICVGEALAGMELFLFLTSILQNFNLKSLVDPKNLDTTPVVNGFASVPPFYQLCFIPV

Structure (SMILES) | Potency
CNC(=O)c1cccc(-c2ccc3c(N4CCOC[C@@H]4C)nc(N4CCOC[C@@H]4C)nc3n2)c1 | 12 µM (active) and 10.7 µM (active)
COc1cc2ncnc(Nc3ccc(O)cc3)c2cc1OC | inactive
Cc1c(C(=O)N2CCOc3ccc(-c4ccc(N)nc4)cc3C2)ccc(S(C)(=O)=O)c1F | inactive
CCc1cnn2c(NCc3ccc[n+]([O-])c3)cc(N3CCCCC3CCO)nc12 (stereo not given) | 15.1 µM (active)
CCCCCCOc1cc2c(cc1N(C)c1ncc(C(=O)O)cn1)C(C)(C)CCC2(C)C | inactive
CNC(=O)c1ccccc1Nc1nc(Nc2ccc(N3CCNCC3)cc2)ncc1Cl | 6.01 µM (active)
Cc1cc2c(F)c(Oc3ncnn4cc(OCC(C)O)c(C)c34)ccc2[nH]1 (stereo not given) | 12 µM (active)
Cc1ccc(-c2ccc3c(ccc4sc5c(c43)NC[C@@H](C)NC5=O)n2)cn1 | inactive
Cc1noc(=O)c2ccc(NC(=O)C(O)(CC(C)(C)c3cccc4c3OCC4)C(F)(F)F)cc12 (stereo not given) | inactive
Cc1nc2sc(C(=O)NCc3ccncc3)c(N)c2c(C)c1Cl | inactive
COc1ccc(C2(O)CCC(N3CC[C@@H](NC(=O)CNC(=O)c4cccc(C(F)(F)F)c4)C3)CC2)cn1 (stereo not given in full) | inactive
COc1ccc(F)cc1-c1cc(NC(=O)[C@@H]2CCCNC2)ncc1Cl | 1.34 µM (active)
CC(=O)N1CCN(C(=O)Cc2ccc(Nc3ncc(F)c(Nc4ccc(C(=O)Nc5ccccc5Cl)cc4)n3)cc2)CC1 | 0.477 µM (active)
O=C(Nc1ccccc1)N1CCN(Cc2ccc3ccccc3n2)CC1 | 10.7 µM (active)
C[C@@H]1CN(Cc2ccccc2)C[C@H]1c1nc2c(cnn2C2CCOCC2)c(=O)[nH]1 | inactive
CNS(=O)(=O)CC1CCC(N(C)c2ncnc3[nH]ccc23)CC1 (stereo not given) | inactive
O=C(NCC(O)CO)c1ccncc1Nc1ccc(I)cc1F (stereo not given) | 16.9 µM (active)
O=C(c1cc2c(cc1F)OC(c1ccc(F)cc1)(c1ccc(Cl)cc1Cl)O2)N1CCOCC1 (stereo not given) | 10.7 µM (active)
CCN1CCN(Cc2ccc(Nc3ncc(F)c(-c4cc(F)c5nc(C)n(C(C)C)c5c4)n3)nc2)CC1 | inactive
COc1ccc(C2=N[C@@H](c3ccc(Cl)cc3)[C@@H](c3ccc(Cl)cc3)N2C(=O)N2CCNC(=O)C2)c(OC(C)C)c1 | inactive

Structure (SMILES) | Potency
C[C@H](Oc1ccc(S(C)(=O)=O)cc1C(=O)N1CCN(c2ncc(C(F)(F)F)cc2F)CC1)C(F)(F)F | 6.74 µM (active)
COc1cc(C(=O)NC2CCN(C)CC2)c(F)cc1Nc1ncc2c(n1)N(C1CCCC1)CC(F)(F)C(=O)N2C | 5.35 µM (active)
CC1(c2nc3c(C(N)=O)cccc3[nH]2)CCCN1 (stereo not given) | inactive
C=CC(=O)Nc1cccc(CN2C(=O)N(c3c(Cl)c(OC)cc(OC)c3Cl)Cc3cnc(NCCCCN(CC)CC)nc32)c1 | 8.49 µM (active)
Cc1nc(NC(=O)N2CCCC2C(N)=O)sc1-c1csc(C(C)(C)C)n1 (stereo not given) | inactive
COc1cc(C(=O)NC2CCN(C)CC2)ccc1Nc1ncc2c(n1)N(C1CCCC1)CC(F)(F)C(=O)N2C | inactive
COC(=O)N(C)c1c(N)nc(-c2nn(Cc3ccccc3F)c3ncccc23)nc1N | 23.9 µM (active)
Nc1ccc(-c2cccc3c(=O)cc(N4CCOCC4)oc23)cc1 | 9.52 µM (active)
Cc1nc(Nc2n[nH]c3c2CN(C(=O)NC(CN(C)C)c2ccccc2)C3(C)C)c2sccc2n1 (stereo not given) | 13.5 µM (active)
N#Cc1cnc2cnc(NCc3cccnc3)cc2c1Nc1ccc(F)c(Cl)c1 | 1.2 µM (active)
CCN(Cc1cccnc1)C(=O)CN(c1ccc(OC)nc1)S(=O)(=O)c1ccccc1C | 19 µM (active)
CC(Oc1ccc2[nH]nc(/C=C/c3cnn(CCO)c3)c2c1)c1c(Cl)cncc1Cl (stereo not given) | 0.536 µM (active)
CC(C)c1nc(-c2ccc(NC(=O)Nc3cccc(C(F)(F)F)c3)c3ccccc23)c2c(N)nccn12 | 0.301 µM (active)
O=C(CN1C(=O)C2(CCCC2)NCC1c1cc(F)cc(F)c1)Nc1ccc2c(c1)CC1(C2)C(=O)Nc2ncccc21 (stereo not given) | 3.01 µM (active)
Cc1cccc(Oc2cnc(=O)[nH]c2)c1 | inactive
COc1cc(Br)c(S(=O)(=O)Nc2ccc(C(F)(F)F)c(O[C@@H]3CCN(C)C3)c2)cc1OC | 23.9 µM (active)
N#Cc1ccc2[nH]cc(CCCCN3CCN(c4ccc5oc(C(N)=O)cc5c4)CC3)c2c1 | 13.5 µM (active)
c1cc(Nc2cc(C3CC3)[nH]n2)nc(Nc2ccc3nc[nH]c3c2)n1 | 9.52 µM (active)
COc1cc(N)c(Cl)cc1C(=O)NC[C@@H]1CCN2CCC[C@@H]12 | 9.52 µM (active)
O=C1CSc2ccccc2N1Cc1cccc(C(F)(F)F)c1 | inactive
